PubChem BioAssay (NCI)
The panel holds about 83,000 compounds, 20% with a hit somewhere; the sample as a whole holds those more often.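 Plates (96-well) were seeded with cells, treated with compound at one concentration, and incubated for 48 hours before percent growth was determined.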 Values without a mark were called inactive. Activity calls are given as the source filed them. Rule for the calls: active = growth percent below 10; inactive = the rest.

Legend:
Assay in all cases: NCI-60 one-dose screen, 48 h (100 = growth as untreated, 0 = no growth, -100 = all killed)
Details in all cases: 10 µM unless noted
[1] = test system: NCI-H23 lung
[2] = test system: NCI-H226 lung
[3] = test system: NCI-H322M lung
[4] = test system: HOP-62 NSCLC
[5] = test system: NCI-H460 lung
[6] = test system: HOP-92 NSCLC
[7] = test system: NCI-H522 lung
[8] = test system: A549/ATCC NSCLC
[9] = test system: 786-0 renal
[10] = test system: COLO 205 colon
[11] = test system: DU-145 prostate
[12] = test system: K-562 leukemia
[13] = test system: MALME-3M melanoma
[14] = test system: MDA-MB-231 breast
[15] = test system: RXF 393 renal
[16] = test system: SF-268 CNS
[17] = test system: SF-295 CNS
[18] = test system: SF-539 CNS
[19] = test system: UACC-257 melanoma
[20] = test system: M14 melanoma

Compound | growth [1] | growth [2] | growth [3] | growth [4] | growth [5] | growth [6] | growth [7] | growth [8] | growth [9] | growth [10] | growth [11] | growth [12] | growth [13] [%] | growth [14] | growth [15] | growth [16] [%] | growth [17] | growth [18] | growth [19] [%] | growth [20] [%]
O=c1cc(CNc2cc(F)cc(F)c2)c2ccc(I)cc2[nH]1 | 46.3% | 68.6% | 48.3% | 37.5% | 18.5% | 54% | 15.6% | 38.6% | 43.7% | 33.7% | 38.4% | 9.97% (active) | 38.9 | 60.6% | 15.1% | 46.9 | 30.9% | -12.6% (active) | 53.4 | 20
N#Cc1c(-c2cccc(Cl)c2)cc(-c2cccnc2)[nH]c1=O | 85.6% | 87.9% | 94.4% | 69.5% | 96.3% | 80.2% | 76.1% | 93% | 96.7% | 93.4% | 94.9% | 43.9% | 62.5 | 81.9% | 100% | 79.9 | 75.9% | 71.6% | 68.2 | 54.2
Cc1[nH]n(-c2cccc(Cl)c2)c(=O)c1/C=C1\C=c2ccccc2=CC1=O | -1.95% (active) | 1.04% (active) | 84.1% | -57.9% (active) | 79% | -2.07% (active) | -11.3% (active) | 60.4% | -46.8% (active) | -83.5% (active) | 35.4% | 99.1% | 59 | 4.08% (active) | -76.9% (active) | 47.2 | 25.6% | 72.3% | 80 | 18.2
CCCCn1c(NC(C)=O)c(S(=O)(=O)c2ccccc2)c2nc3ccccc3nc21 | 94% | 92.5% | 105% | 173% | 110% | 4.95% (active) | 94.9% | 97.1% | 105% | 127% | 104% | 69.3% | 98.9 | 109% | 86.8% | 96.7 | 111% | 97.6% | 99.6 | 106
ClC(Cl)c1nc(-c2ccccc2)n2nc(-c3ccccc3)cc2n1 | -17.6% (active) | 86.9% | -41.7% (active) | -3.61% (active) | -58.2% (active) | 3.98% (active) | 29.9% | -16.2% (active) | 42.9% | -40.3% (active) | -12% (active) | 31.2% | 55.9 | 2.2% (active) | -68% (active) | 11.9 | -13.1% (active) | 0.564% (active) | 33.9 | 32.3
O=C(/C=C/c1ccccc1)c1ccc(-n2cc(CN3CCN(c4cc5c(cc4F)c(=O)c(C(=O)O)cn5C4CC4)CC3)nn2)cc1 | 79.7% | 73% | 84.4% | 79.6% | 76.1% | 79.6% | 80.1% | 88.9% | 54.2% | 108% | 76.3% | 56% | 91.2 | 89.4% | 58.3% | 70.4 | 91.7% | 69% | 91 | 84.4
CCn1cc(Cc2cc(C(=O)Nc3cc4cc(OC)c(OC)cc4c(C)n3)ccc2Cl)cn1 | 52% | 30.8% | 102% | 39.8% | 76.3% | 47.1% | 17.6% | 38.9% | 51.7% | 46.4% | 55.3% | 34.4% | 63.4 | 36.3% | 73.2% | 49.3 | 39.7% | 8.23% (active) | 40.9 | 32.6
C#CCOc1ccc2nc(CCl)c(Cl)c(Nc3cccc(C(F)(F)F)c3)c2c1 | 87.8% | 84.7% | 98.1% | 93% | 105% | 94.6% | 36.4% | 94.7% | 76% | 80% | 72% | 38.8% | 59.5 | 55% | 84.1% | 85.3 | 88% | 104% | 93.7 | 81.4
